Activity calls are given as the source filed them. Rule for the calls: active = hit-call score of the fitted dose curve at least 0.9, where 1 is the maximum; inactive = score below 0.9.
Legend:
[1] = ATG_DR4_LXR_CIS: Attagene CIS-FACTORIAL HepG2 Assay for human Liver X Receptor (LXR), DR4 submotif (AID 2282929); details: HepG2 Attagene DR4 cis-reporter, mRNA transcription; AC50: actives raise or lower the signal unless noted; outcome: actives raise or lower the signal unless noted
Method in brief: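 Transiently transfected HepG2 liver cells; cis-regulated reporters; 24 h dosing. RT-PCR plus CE read-out of reporter mRNA. DMSO baseline, bidirectional curve fitting.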

[2] = target: Aryl hydrocarbon receptor (Homo sapiens) (UniProt P35869); assay: ATG_Ahr_CIS: Attagene CIS-FACTORIAL HepG2 Assay for human Aryl Hydrocarbon Receptor (Ahr) (AID 2282930); details: HepG2 AhR cis-factorial reporter transcription; actives raise or lower the signal
Sequence of Aryl hydrocarbon receptor (Homo sapiens) (P35869 whole entry, looked up): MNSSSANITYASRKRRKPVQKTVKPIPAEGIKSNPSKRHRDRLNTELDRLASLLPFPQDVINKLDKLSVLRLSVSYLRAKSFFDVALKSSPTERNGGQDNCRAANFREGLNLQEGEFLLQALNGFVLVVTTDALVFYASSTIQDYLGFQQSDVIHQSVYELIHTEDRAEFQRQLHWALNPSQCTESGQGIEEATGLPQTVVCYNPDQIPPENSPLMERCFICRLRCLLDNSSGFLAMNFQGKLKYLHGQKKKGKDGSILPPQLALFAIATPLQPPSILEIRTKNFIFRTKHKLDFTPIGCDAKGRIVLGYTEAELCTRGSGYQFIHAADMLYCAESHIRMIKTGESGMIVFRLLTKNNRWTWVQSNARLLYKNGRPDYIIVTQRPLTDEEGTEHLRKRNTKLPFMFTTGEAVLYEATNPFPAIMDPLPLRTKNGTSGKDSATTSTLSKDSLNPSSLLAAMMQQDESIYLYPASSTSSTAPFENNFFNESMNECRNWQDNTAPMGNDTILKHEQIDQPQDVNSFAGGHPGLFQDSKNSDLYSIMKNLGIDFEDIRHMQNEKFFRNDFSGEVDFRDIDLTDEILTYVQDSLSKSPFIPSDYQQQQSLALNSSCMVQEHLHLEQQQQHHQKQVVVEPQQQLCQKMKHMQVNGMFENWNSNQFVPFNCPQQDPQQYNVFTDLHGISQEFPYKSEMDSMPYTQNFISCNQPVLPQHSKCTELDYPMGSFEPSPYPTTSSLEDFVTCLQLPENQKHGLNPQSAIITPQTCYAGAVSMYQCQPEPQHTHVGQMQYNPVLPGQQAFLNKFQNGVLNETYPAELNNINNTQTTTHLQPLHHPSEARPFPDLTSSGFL
Method in brief: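 Endogenous factor activity is tracked through cis-promoter reporter units transfected into HepG2 cells. Transcript levels at 24 h are read by fluorescent RT-PCR and capillary electrophoresis, with activity in either direction scored relative to DMSO.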

[3] = ATG_AP_1_CIS: Attagene CIS-FACTORIAL HepG2 Assay for human Activator Protein 1 (AP-1) (AID 2282931); details: HepG2 Attagene cis-factorial AP-1 reporter mRNA; actives raise or lower the signal
Method in brief: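 We transfected HepG2 cells transiently with a set of cis-regulated reporter transcription units, dosed them for 24 h, and quantified reporter mRNA via RT-PCR and capillary electrophoresis, scoring gain or loss of signal relative to DMSO.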

[4] = ATG_AP_2_CIS: Attagene CIS-FACTORIAL HepG2 Assay for human Activator Protein 2 (AP-2) (AID 2282932); details: HepG2 AP-2 cis-reporter, Attagene transcription factor profiling; AC50: actives raise or lower the signal unless noted; outcome: actives raise or lower the signal unless noted
Method in brief: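 HepG2 cells transiently transfected with cis-element reporter units and exposed for 24 h. Reporter mRNA measured by RT-PCR, FAM labelling, HpaI digestion and capillary electrophoresis. Changes in either direction fitted relative to DMSO.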

[5] = ATG_BRE_CIS: Attagene CIS-FACTORIAL HepG2 Assay for human Bone Morphogenetic Protein (BMP) Response Element (BRE) (AID 2282933); details: HepG2 BMP response element reporter, Attagene transcription factor profiling; actives raise or lower the signal
Method in brief: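 HepG2 cells transiently transfected with multiplexed cis-element reporter units were dosed with chemical for 24 h. Reporter mRNA was measured by RT-PCR with fluorescent labelling, HpaI digestion and capillary electrophoresis; bidirectional fitting relative to DMSO.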

[6] = target: Retinoic acid receptor alpha (Homo sapiens) (UniProt P10276); assay: ATG_DR5_RAR_CIS: Attagene CIS-FACTORIAL HepG2 Assay for human Retinoic Acid Receptor Alpha (RARE), DR5 submotif (AID 2282934); details: HepG2 Attagene cis-factorial RARE DR5 reporter, mRNA; actives raise or lower the signal;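 for AC50: reporter responds to endogenous RAR alpha beta and gamma in HepG2 not RARA alone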
Sequence of Retinoic acid receptor alpha (Homo sapiens) (P10276 whole entry, looked up): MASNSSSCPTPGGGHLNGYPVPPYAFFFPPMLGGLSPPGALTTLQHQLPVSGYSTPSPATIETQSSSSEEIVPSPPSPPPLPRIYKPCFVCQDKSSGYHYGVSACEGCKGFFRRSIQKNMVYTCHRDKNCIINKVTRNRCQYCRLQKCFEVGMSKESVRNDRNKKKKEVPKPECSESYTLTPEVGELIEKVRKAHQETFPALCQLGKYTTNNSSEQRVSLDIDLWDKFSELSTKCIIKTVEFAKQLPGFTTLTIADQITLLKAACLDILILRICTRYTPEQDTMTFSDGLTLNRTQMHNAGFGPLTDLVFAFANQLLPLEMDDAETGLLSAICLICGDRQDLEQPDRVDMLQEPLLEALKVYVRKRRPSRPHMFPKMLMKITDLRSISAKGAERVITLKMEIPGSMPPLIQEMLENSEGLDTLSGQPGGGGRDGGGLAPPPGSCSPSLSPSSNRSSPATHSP
Method in brief: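 After 24 h of chemical exposure, transiently transfected HepG2 cells were lysed for total RNA; the DR5-regulated reporter transcript was quantified via RT-PCR and capillary electrophoresis, with activity fitted bidirectionally against DMSO.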

[7] = ATG_E_Box_CIS: Attagene CIS-FACTORIAL HepG2 Assay for human Enhancer Box (E-box) (AID 2282936); details: HepG2 E-box cis-reporter transcription, actives raise or lower the signal
Method in brief: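 HepG2 cells transiently transfected with multiplexed cis-element reporter units, dosed 24 h; reporter mRNA quantified by RT-PCR, 6-FAM labelling, HpaI digestion and capillary electrophoresis. E-box (USF1) signal fitted bidirectionally vs DMSO.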

[8] = ATG_M_61_CIS: Attagene CIS-FACTORIAL HepG2 Assay for M61 Transcription Factor (Internal Marker) (AID 2282937); details: HepG2 Attagene CIS-FACTORIAL M61 internal marker reporter; actives raise or lower the signal
Method in brief: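 Multiplexed reporter mRNA assay, HepG2 human hepatoma cells, 24 h treatment. Signal: FAM-labelled, HpaI-digested RT-PCR fragments by CE. Fit: bidirectional, baseline DMSO.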

[9] = ATG_EGR_CIS: Attagene CIS-FACTORIAL HepG2 Assay for human Early Growth Response 1 (EGR1) (AID 2282938); details: HepG2 Attagene CIS-FACTORIAL EGR reporter mRNA; actives raise or lower the signal
Method in brief: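 Multiplexed cis-reporter system in human hepatoma HepG2 cells, transiently transfected. Cells are dosed for 24 h; reporter transcripts are amplified, fluorescently tagged and sized by capillary electrophoresis, with DMSO as negative control.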

[10] = ATG_M_19_CIS: Attagene CIS-FACTORIAL HepG2 Assay for M19 Transcription Factor (Internal Marker) (AID 2282939); details: HepG2 Attagene CIS-FACTORIAL M19 internal marker reporter; actives raise or lower the signal
Method in brief: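 HepG2 cells transiently transfected with cis-regulated multiple reporter transcription units were dosed for 24 h; reporter mRNA was quantified by RT-PCR, 6-FAM primer-extension labelling, HpaI digestion and capillary electrophoresis, with bidirectional fitting against DMSO baseline.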

[11] = ATG_ERE_CIS: Attagene CIS-FACTORIAL HepG2 Assay for Estrogen Response Element (ERE) (AID 2282940); details: HepG2 ERE cis-reporter, Attagene RNA transcript; actives raise or lower the signal
Method in brief: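 HepG2 cells transiently transfected with cis-promoter-driven multiplexed reporter transcription units report endogenous TF activity. After 24 h compound exposure, reporter mRNA is quantified by RT-PCR with capillary electrophoresis fluorescence; bidirectional fitting versus DMSO baseline.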

[12] = ATG_Ets_CIS: Attagene CIS-FACTORIAL HepG2 Assay for human Erythroblast Transformation Specific (ETS) (AID 2282941); details: HepG2 ETS cis-reporter transcription; AC50: actives raise or lower the signal unless noted; outcome: actives raise or lower the signal unless noted
Method in brief: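 Steps: transfect HepG2 with multiple reporter units; treat compound 24 h; isolate RNA, DNase-treat, reverse-transcribe; PCR-amplify, label with 6-FAM, digest with HpaI; separate by capillary electrophoresis. Activity fitted both directions versus DMSO.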

[13] = target: Hepatocyte nuclear factor 3-beta (Homo sapiens) (UniProt Q9Y261); assay: ATG_FoxA2_CIS: Attagene CIS-FACTORIAL HepG2 Assay for human Forkhead box A2 (FOXA2) (AID 2282942); details: HepG2 cis-reporter transcription factor activity, 24 h; actives raise or lower the signal
Sequence of Hepatocyte nuclear factor 3-beta (Homo sapiens) (Q9Y261 whole entry, looked up): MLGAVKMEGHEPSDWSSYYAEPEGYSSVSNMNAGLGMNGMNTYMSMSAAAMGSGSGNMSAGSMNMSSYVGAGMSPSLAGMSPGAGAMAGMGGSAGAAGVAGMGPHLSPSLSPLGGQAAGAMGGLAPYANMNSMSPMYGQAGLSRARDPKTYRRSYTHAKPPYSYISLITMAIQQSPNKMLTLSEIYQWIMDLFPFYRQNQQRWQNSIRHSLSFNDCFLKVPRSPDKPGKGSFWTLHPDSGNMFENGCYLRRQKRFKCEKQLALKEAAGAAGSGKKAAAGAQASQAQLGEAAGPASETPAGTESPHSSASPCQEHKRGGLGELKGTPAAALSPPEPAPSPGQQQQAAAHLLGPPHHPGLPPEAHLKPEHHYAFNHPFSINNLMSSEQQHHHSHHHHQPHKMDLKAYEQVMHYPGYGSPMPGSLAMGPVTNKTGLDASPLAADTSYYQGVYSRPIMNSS
Method in brief: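 Multiplexed cis-element reporter assay in transiently transfected HepG2. Twenty-four hours post-dosing, RNA was reverse-transcribed, amplified, FAM-labelled, HpaI-digested and separated by CE. Activity gain or loss relative to DMSO.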

[14] = ATG_FoxO_CIS: Attagene CIS-FACTORIAL HepG2 Assay for human Forkhead box O (FoxO) (AID 2282943); details: HepG2 Attagene cis-reporter, FoxO element, mRNA; actives raise or lower the signal
Method in brief: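 Transfected HepG2 reporter cells exposed to test chemical for 24 h; reporter RNA measured by reverse transcription, PCR and fluorescent capillary electrophoresis; curves fitted for increases and decreases against DMSO.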

[15] = ATG_GATA_CIS: Attagene CIS-FACTORIAL HepG2 Assay for human GATA Binding Protein (AID 2282944); details: HepG2 GATA cis-element reporter, Attagene multiplex mRNA; actives raise or lower the signal
Method in brief: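 HepG2 cells transiently transfected with multiplexed cis-element reporter units reflecting endogenous transcription factor activity; reporter mRNA measured after 24 h dosing by RT-PCR, 6-FAM labeling, HpaI digestion and capillary electrophoresis. Bidirectional fitting versus DMSO baseline.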

[16] = ATG_GLI_CIS: Attagene CIS-FACTORIAL HepG2 Assay for human Zinc Finger Protein GLI1 (AID 2282945); details: HepG2, Attagene cis-factorial reporter mRNA, GLI element; actives raise or lower the signal
Method in brief: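 Transiently transfected HepG2 cells report endogenous transcription factor activity via cis-element-driven reporter units. After 24 h compound exposure, reporter mRNA was measured by RT-PCR with capillary electrophoresis; bidirectional fitting against DMSO baseline.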

[17] = target: Bile acid receptor (Homo sapiens) (UniProt Q96RI1); assay: ATG_IR1_CIS: Attagene CIS-FACTORIAL HepG2 Assay for human Nuclear Receptor Subfamily 1 Group H Member 4 (NR1H4), IR1 submotif (AID 2282946); details: IR1 reporter transcription, actives raise or lower the signal
Sequence of Bile acid receptor (Homo sapiens) (Q96RI1 whole entry, looked up): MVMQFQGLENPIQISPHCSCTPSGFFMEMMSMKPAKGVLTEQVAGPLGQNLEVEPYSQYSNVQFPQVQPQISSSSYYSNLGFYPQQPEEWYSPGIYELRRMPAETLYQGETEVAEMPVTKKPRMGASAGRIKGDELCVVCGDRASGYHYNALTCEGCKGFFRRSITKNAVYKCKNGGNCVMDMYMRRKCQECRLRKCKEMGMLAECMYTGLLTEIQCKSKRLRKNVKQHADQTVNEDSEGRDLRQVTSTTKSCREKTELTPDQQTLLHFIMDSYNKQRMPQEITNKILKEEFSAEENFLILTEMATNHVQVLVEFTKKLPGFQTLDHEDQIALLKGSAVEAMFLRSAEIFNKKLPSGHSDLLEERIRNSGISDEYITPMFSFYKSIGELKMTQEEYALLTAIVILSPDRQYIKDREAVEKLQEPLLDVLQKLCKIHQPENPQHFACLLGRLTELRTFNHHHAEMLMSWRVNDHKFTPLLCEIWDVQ
Method in brief: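 HepG2 cells transiently transfected with multiple cis-promoter-driven reporter units to measure endogenous transcription factor activity; 24 h exposure. Reporter mRNA read by RT-PCR, FAM labelling, HpaI digestion and capillary electrophoresis. Bidirectional fit versus DMSO.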

[18] = ATG_GRE_CIS: Attagene CIS-FACTORIAL HepG2 Assay for human Glucocorticoid Response Elements (GRE) (AID 2282947); details: HepG2 GRE cis-reporter, Attagene multiplex mRNA; AC50: actives raise or lower the signal unless noted; outcome: actives raise or lower the signal unless noted
Method in brief: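 Transiently transfected HepG2 cells carrying GRE cis-reporter units (endogenous TF activity) dosed 24 h; reporter mRNA quantified by RT-PCR, 6-FAM labelling, HpaI digestion and capillary electrophoresis. Bidirectional fit versus DMSO baseline.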

[19] = ATG_ISRE_CIS: Attagene CIS-FACTORIAL HepG2 Assay for human Interferon Regulatory Factor 1 (IRF1) binding to an Interferon-Stimulated Response Element (ISRE) (AID 2282948); details: HepG2 ISRE cis-reporter (Attagene), mRNA transcription readout; actives raise or lower the signal
Method in brief: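 Transfected HepG2 (multiple reporter transcription units, cis elements) dosed 24 h. RNA → oligo(dT) RT → PCR → 6-FAM primer extension → HpaI → CE. DMSO = negative control/baseline.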

[20] = target: Transcription factor E2F1 (Homo sapiens) (UniProt Q01094); assay: ATG_E2F_CIS: Attagene CIS-FACTORIAL HepG2 Assay for human E2F Transcription Factor 1 (AID 2282935); details: HepG2 Attagene cis-reporter, E2F reporter RNA transcripts; actives raise or lower the signal
Sequence of Transcription factor E2F1 (Homo sapiens) (Q01094 whole entry, looked up): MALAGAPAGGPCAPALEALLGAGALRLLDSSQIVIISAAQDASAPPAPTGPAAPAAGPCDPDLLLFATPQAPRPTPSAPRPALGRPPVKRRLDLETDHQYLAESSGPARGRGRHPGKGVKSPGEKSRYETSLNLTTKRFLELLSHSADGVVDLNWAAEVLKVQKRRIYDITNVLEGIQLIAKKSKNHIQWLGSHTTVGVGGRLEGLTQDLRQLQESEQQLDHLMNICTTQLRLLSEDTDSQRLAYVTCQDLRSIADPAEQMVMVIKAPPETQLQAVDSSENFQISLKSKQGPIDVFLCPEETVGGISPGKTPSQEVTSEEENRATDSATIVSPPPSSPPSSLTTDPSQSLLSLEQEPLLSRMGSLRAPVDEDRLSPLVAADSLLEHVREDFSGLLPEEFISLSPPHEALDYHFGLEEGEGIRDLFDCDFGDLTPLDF
Method in brief: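 Endogenous E2F1 activity read through cis-promoter reporter units transfected into HepG2. After 24 h compound treatment, reporter mRNA measured by RT-PCR, HpaI digestion and capillary electrophoresis. Bidirectional fit versus DMSO.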

## CCCCCCCCCCCCOC(=O)c1cc(O)c(O)c(O)c1
[1]
  AC50: 6.4 µM (active)
[2]
  outcome: inactive
[3]
  AC50: 11.1 µM (active)
[4]
  outcome: inactive
[5]
  outcome: inactive
[6]
  outcome: inactive
[7]
  AC50: 2.92 µM (active)
[8]
  outcome: inactive
[9]
  outcome: inactive
[10]
  outcome: inactive
[11]
  outcome: inactive
[12]
  outcome: inactive
[13]
  outcome: inactive
[14]
  outcome: inactive
[15]
  outcome: inactive
[16]
  outcome: inactive
[17]
  outcome: inactive
[18]
  outcome: inactive
[19]
  AC50: 11.1 µM (active)

## CC=O
[1]
  outcome: inactive
[2]
  outcome: inactive
[3]
  outcome: inactive
[4]
  outcome: inactive
[6]
  outcome: inactive
[20]
  outcome: inactive
[7]
  outcome: inactive
[8]
  outcome: inactive
[9]
  outcome: inactive
[10]
  outcome: inactive
[11]
  outcome: inactive
[12]
  outcome: inactive
[14]
  outcome: inactive
[15]
  outcome: inactive
[16]
  outcome: inactive
[17]
  outcome: inactive
[18]
  outcome: inactive
[19]
  outcome: inactive

## COc1cccc(O)c1
[1]
  outcome: inactive
[2]
  outcome: inactive
[3]
  outcome: inactive
[4]
  outcome: inactive
[5]
  outcome: inactive
[6]
  outcome: inactive
[7]
  outcome: inactive
[8]
  outcome: inactive
[9]
  outcome: inactive
[10]
  outcome: inactive
[11]
  outcome: inactive
[12]
  outcome: inactive
[13]
  outcome: inactive
[14]
  outcome: inactive
[15]
  outcome: inactive
[16]
  outcome: inactive
[17]
  outcome: inactive
[19]
  outcome: inactive

## CCc1cccc(CC)c1N(COC)C(=O)CS(=O)(=O)O
[1]
  outcome: inactive
[2]
  outcome: inactive
[3]
  outcome: inactive
[4]
  outcome: inactive
[6]
  outcome: inactive
[20]
  outcome: inactive
[7]
  outcome: inactive
[8]
  outcome: inactive
[9]
  outcome: inactive
[10]
  outcome: inactive
[11]
  outcome: inactive
[12]
  outcome: inactive
[13]
  outcome: inactive
[14]
  outcome: inactive
[15]
  outcome: inactive
[16]
  outcome: inactive
[17]
  outcome: inactive
[18]
  outcome: inactive
[19]
  outcome: inactive

## FC(F)=C(F)C(F)(F)C(F)(F)C(F)(F)C(F)F
[1]
  outcome: inactive
[2]
  outcome: inactive
[3]
  outcome: inactive
[4]
  outcome: inactive
[5]
  outcome: inactive
[6]
  outcome: inactive
[20]
  outcome: inactive
[7]
  outcome: inactive
[8]
  outcome: inactive
[9]
  outcome: inactive
[11]
  outcome: inactive
[12]
  outcome: inactive
[14]
  outcome: inactive
[15]
  outcome: inactive
[16]
  outcome: inactive
[17]
  outcome: inactive
[18]
  outcome: inactive
[19]
  outcome: inactive

## O=C(Nc1ccc(Cl)c(Cl)c1)c1cc(Cl)cc(Cl)c1O
[1]
  AC50: 28.6 µM (active)
[2]
  AC50: 0.0441 µM (active)
[3]
  outcome: inactive
[4]
  AC50: 2.07 µM (active)
[6]
  AC50: 1.37 µM (active)
[20]
  outcome: inactive
[7]
  outcome: inactive
[8]
  outcome: inactive
[9]
  AC50: 8.8 µM (active)
[10]
  outcome: inactive
[11]
  outcome: inactive
[12]
  outcome: inactive
[13]
  AC50: 0.502 µM (active)
[14]
  outcome: inactive
[16]
  AC50: 50.6 µM (active)
[17]
  AC50: 52.4 µM (active)
[19]
  AC50: 33.4 µM (active)

## CCOC=C(C(=O)OCC)C(=O)OCC
[1]
  outcome: inactive
[2]
  outcome: inactive
[3]
  outcome: inactive
[4]
  outcome: inactive
[5]
  outcome: inactive
[6]
  outcome: inactive
[7]
  outcome: inactive
[8]
  outcome: inactive
[9]
  outcome: inactive
[10]
  outcome: inactive
[11]
  outcome: inactive
[12]
  outcome: inactive
[13]
  outcome: inactive
[14]
  outcome: inactive
[15]
  outcome: inactive
[16]
  outcome: inactive
[17]
  outcome: inactive
[18]
  outcome: inactive
[19]
  outcome: inactive
